The text below walks through data of PubChem BioAssay (EPA / NIEHS).

Read-out in assay [1]: E-selectin (Homo sapiens) (UniProt P16581)
Put plainly: BSK_SAg_Eselectin: BioMAP Diversity Plus: SAg Assay for Eselectin Biomarker Activity (AID 2283091). The note with it: primary human HUVEC with PBMC; actives raise or lower the signal. The method, boiled down: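 Cell-surface E-selectin is read by ELISA at 24 h in the SAg co-culture of HUVEC and PBMC. Curves are fitted in both directions relative to DMSO. Parallel SRB total-protein staining tracks overt toxicity.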

Read-out in assay [2]: Monokine induced gamma interferon (MIG), CXCL9 (gene 4283)
Put plainly: BSK_SAg_MIG: BioMAP Diversity Plus: SAg Assay for Monokine induced gamma interferon (MIG) Biomarker Activity (AID 2283092). The following applies: primary human HUVEC with PBMC; actives raise or lower the signal. The method, boiled down: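 Endothelial cells and PBMC were co-cultured, exposed to test chemicals, and sampled 24 h later. MIG was measured by ELISA, and responses were fitted in both directions relative to DMSO.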

Read-out in assay [3]: Interleukin-8 (IL8), CXCL8 (gene 3576)
The assay is described as follows: BSK_SAg_IL8: BioMAP Diversity Plus: SAg Assay for Interleukin-8 (IL8) Biomarker Activity (AID 2283094). The following applies: primary human HUVEC with PBMC; actives raise or lower the signal. The method, boiled down: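 Human umbilical vein endothelial cells co-cultured with peripheral blood mononuclear cells; IL-8 measured by ELISA 24 h after chemical dosing. Bidirectional concentration-response fitting used DMSO as negative control and activity baseline.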

Assay [4] in a line: BSK_SAg_Proliferation: Cell Proliferation Assessment in the BioMAP Diversity Plus: SAg Assay (AID 2283095).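 Note: relative cell number as total protein by SRB absorbance in sub-confluent culture.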 The following applies: primary human HUVEC with PBMC. A digest of the protocol:
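Human umbilical vein endothelial cells co-cultured with peripheral blood mononuclear cells; total protein measured by sulforhodamine B staining (0.1% SRB after 10% TCA fixation), absorbance at 560 nm, at 96 h. Bidirectional fit against DMSO baseline.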

Assay [5] can be described thus: BSK_SAg_SRB: Viability Assessment in the BioMAP Diversity Plus: SAg Assay (AID 2283096).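 Note: cells read one day after compound addition; hits may be either gain or loss of signal compared with DMSO.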 The note with it: primary human HUVEC with PBMC. A digest of the protocol:
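Human umbilical vein endothelial cells co-cultured with PBMC, read 24 h after compound dosing. Total protein measured by sulforhodamine B staining (0.1% SRB after 10% TCA fixation, absorbance 560 nm); bidirectional fit versus DMSO baseline.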

The target in assay [6] is Cytochrome P450 2C19 (Homo sapiens) (UniProt P33261). The assay is described as follows: NVS_ADME_hCYP2C19: NovaScreen (NVS) CYP450-related Enzyme Activity (ADME) Assay for human CYP2C19 (AID 2283113; active = hit-call score of the fitted dose curve at least 0.9, where 1 is the maximum;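 for AC50: potency for inhibition seen as loss of fluorescent signal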). The method, boiled down: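 Compounds first screened in duplicate at 10 uM, then confirmed in concentration series. Insect-cell-expressed human CYP2C19 turned over a fluorogenic substrate, and fluorescence was read after 1 h. Inhibition taken as signal loss relative to acetonitrile.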

For assay [7], the target named is human CYP4F12, CYP4F12 (gene 66002) (UniProt Q9HCS2). Put plainly: NVS_ADME_hCYP4F12: NovaScreen (NVS) CYP450-related Enzyme Activity (ADME) Assay for human CYP4F12 (AID 2283111; active = hit-call score of the fitted dose curve at least 0.9, where 1 is the maximum). A digest of the protocol:
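Cell-free fluorescence assay of recombinant human CYP4F12 activity on a specific substrate, read 0.5 h after dosing. Primary screen in duplicate at 10 uM, then concentration series for actives; loss of signal fitted against acetonitrile negative control.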

Assay [8] addresses human CYP2B6, CYP2B6 (gene 1555) (UniProt P20813). Put plainly: NVS_ADME_hCYP2B6: NovaScreen (NVS) CYP450-related Enzyme Activity (ADME) Assay for human CYP2B6 (AID 2283101; active = hit-call score of the fitted dose curve at least 0.9, where 1 is the maximum). The method, boiled down:
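Cell-free recombinant enzyme assay with a fluorogenic substrate; fluorescence intensity read 1 hour after dosing. Loss of signal relative to acetonitrile negative control indicates inhibition. Primary screen run in duplicate at 10 uM, actives then tested in concentration series.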

For assay [9], the target named is human CYP1A2, CYP1A2 (gene 1544) (UniProt P05177). Put plainly: NVS_ADME_hCYP1A2: NovaScreen (NVS) CYP450-related Enzyme Activity (ADME) Assay for human CYP1A2 (AID 2283102; active = hit-call score of the fitted dose curve at least 0.9, where 1 is the maximum;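 note: potency for inhibition since loss of fluorescence marks reduced CYP1A2 activity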). The method, boiled down: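 Enzyme activity of insect-cell-expressed human CYP1A2 measured by fluorescence 0.5 h after compound addition, relative to acetonitrile. Compounds first tested in duplicate at 10 uM, actives followed up in concentration series.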

The target of assay [10] is human CYP2C9, CYP2C9 (gene 1559) (UniProt P11712). The assay is described as follows: NVS_ADME_hCYP2C9: NovaScreen (NVS) CYP450-related Enzyme Activity (ADME) Assay for human CYP2C9 (AID 2283108; active = hit-call score of the fitted dose curve at least 0.9, where 1 is the maximum). A digest of the protocol:
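Recombinant human CYP2C9 expressed in SF9 cells, fluorogenic substrate, fluorescence read 0.75 h after dosing. Chemicals first run in duplicate at 10 uM, with actives followed in concentration series; loss of signal versus acetonitrile baseline.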

Assay [11] addresses human CYP1A1, CYP1A1 (gene 1543) (UniProt P04798). The assay is described as follows: NVS_ADME_hCYP1A1: NovaScreen (NVS) CYP450-related Enzyme Activity (ADME) Assay for human CYP1A1 (AID 2283100; active = hit-call score of the fitted dose curve at least 0.9, where 1 is the maximum). The method, boiled down: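 Chemicals were first tested in duplicate at 10 uM, and those passing a 30% inhibition threshold were rerun as concentration series topping at 20 uM. Fluorescence read-out of recombinant enzyme turnover after 1 h, relative to acetonitrile.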

For assay [12], the target named is human CYP19A1, CYP19A1 (gene 1588) (UniProt P11511). The assay is described as follows: NVS_ADME_hCYP19A1: NovaScreen (NVS) CYP450-related Enzyme Activity (ADME) Assay for human CYP19A1 (AID 2283098; active = hit-call score of the fitted dose curve at least 0.9, where 1 is the maximum;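 note: potency for inhibitors seen as loss of fluorescent enzyme signal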). A digest of the protocol:
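Recombinant enzyme in a cell-free format, read 0.5 h after dosing by fluorescence from a fluorogenic substrate. Loss of signal was fitted against acetonitrile as baseline. Primary screen in duplicate at 10 uM, actives then tested in concentration series.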

Assay [13] has as its target human CYP2A6, CYP2A6 (gene 1548) (UniProt P11509). The assay is described as follows: NVS_ADME_hCYP2A6: NovaScreen (NVS) CYP450-related Enzyme Activity (ADME) Assay for human CYP2A6 (AID 2283099; active = hit-call score of the fitted dose curve at least 0.9, where 1 is the maximum). A digest of the protocol: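 Compounds screened at 10 uM (duplicate) and, if active, titrated to a 20 uM top concentration against insect-cell-expressed CYP2A6. Loss of fluorescent product signal after 0.5 h, relative to acetonitrile baseline, indicates inhibition.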

Assay [14] deals with Cytochrome P450 3A4 (Homo sapiens) (UniProt P08684). The assay is described as follows: NVS_ADME_hCYP3A4: NovaScreen (NVS) CYP450-related Enzyme Activity (ADME) Assay for human CYP3A4 (AID 2283110; active = hit-call score of the fitted dose curve at least 0.9, where 1 is the maximum). A digest of the protocol:
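Cell-free recombinant enzyme expressed in insect cells; fluorescent substrate turnover read after 0.33 h, acetonitrile as negative control. Primary screen in duplicate at 10 uM, actives then tested in concentration series.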

Results filed as inconclusive are left out. Active and inactive are the calls of the source. Rule for the calls, unless noted: active = hit-call score of the fitted dose curve at least 0.9, where 1 is the maximum; inactive = score below 0.9.

Chain of human CYP2C9, CYP2C9 (gene 1559) (P11712 whole entry, looked up): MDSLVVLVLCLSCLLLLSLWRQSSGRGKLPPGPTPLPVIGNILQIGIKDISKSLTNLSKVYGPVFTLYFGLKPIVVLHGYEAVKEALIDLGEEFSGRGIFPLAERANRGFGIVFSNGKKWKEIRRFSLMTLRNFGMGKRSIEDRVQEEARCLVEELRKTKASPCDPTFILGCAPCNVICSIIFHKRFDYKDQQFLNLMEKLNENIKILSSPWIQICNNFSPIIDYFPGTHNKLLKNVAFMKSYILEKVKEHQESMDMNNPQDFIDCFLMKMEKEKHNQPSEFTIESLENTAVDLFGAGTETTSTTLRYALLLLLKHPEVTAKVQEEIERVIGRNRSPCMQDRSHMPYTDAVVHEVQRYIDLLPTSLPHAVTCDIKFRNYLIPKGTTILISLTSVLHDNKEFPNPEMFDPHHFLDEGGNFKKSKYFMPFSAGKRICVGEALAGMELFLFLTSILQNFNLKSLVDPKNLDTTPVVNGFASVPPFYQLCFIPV
Chain of E-selectin (Homo sapiens) (P16581 whole entry, looked up): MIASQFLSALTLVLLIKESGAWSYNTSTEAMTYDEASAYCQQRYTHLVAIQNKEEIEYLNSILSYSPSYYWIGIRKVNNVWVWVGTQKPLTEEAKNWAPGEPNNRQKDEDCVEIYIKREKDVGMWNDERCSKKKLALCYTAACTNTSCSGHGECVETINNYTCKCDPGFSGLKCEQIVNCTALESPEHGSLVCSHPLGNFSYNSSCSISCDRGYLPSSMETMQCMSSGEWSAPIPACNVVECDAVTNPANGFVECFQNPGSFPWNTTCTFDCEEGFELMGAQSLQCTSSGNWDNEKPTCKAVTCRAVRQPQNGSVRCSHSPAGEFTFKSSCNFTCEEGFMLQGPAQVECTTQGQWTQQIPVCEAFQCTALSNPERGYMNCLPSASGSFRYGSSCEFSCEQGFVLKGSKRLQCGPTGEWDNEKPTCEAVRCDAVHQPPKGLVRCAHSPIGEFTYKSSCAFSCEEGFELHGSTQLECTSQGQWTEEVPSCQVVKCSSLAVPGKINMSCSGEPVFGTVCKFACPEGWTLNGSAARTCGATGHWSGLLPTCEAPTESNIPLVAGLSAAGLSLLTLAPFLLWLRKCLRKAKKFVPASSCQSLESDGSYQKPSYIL
Chain of human CYP2A6, CYP2A6 (gene 1548) (P11509 whole entry, looked up): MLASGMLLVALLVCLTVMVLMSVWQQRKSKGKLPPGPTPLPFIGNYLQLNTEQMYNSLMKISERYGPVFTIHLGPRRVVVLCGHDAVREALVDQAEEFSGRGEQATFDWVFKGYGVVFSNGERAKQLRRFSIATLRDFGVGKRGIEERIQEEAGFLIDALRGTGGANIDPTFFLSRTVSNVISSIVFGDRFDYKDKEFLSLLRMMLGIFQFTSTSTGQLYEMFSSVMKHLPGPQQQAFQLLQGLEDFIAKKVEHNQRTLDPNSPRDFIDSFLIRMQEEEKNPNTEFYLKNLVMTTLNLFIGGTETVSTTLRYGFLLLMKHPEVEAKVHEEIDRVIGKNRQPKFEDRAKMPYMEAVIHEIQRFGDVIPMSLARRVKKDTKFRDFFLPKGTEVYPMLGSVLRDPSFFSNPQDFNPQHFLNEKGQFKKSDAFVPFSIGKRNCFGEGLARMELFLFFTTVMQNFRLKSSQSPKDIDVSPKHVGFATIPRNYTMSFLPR
Chain of human CYP2B6, CYP2B6 (gene 1555) (P20813 whole entry, looked up): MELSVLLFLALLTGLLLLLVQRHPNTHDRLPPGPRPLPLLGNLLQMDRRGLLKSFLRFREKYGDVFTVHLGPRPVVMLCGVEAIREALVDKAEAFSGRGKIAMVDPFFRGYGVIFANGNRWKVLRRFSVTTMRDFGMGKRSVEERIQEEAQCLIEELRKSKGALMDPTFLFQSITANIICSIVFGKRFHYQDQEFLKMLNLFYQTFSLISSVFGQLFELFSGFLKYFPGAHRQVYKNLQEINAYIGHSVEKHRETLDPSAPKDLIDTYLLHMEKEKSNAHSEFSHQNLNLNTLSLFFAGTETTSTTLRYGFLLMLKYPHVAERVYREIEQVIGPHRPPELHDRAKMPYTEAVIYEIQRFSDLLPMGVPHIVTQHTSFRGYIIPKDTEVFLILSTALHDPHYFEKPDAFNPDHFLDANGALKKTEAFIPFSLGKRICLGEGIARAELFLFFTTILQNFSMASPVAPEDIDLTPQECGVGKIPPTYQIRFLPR
Chain of human CYP1A1, CYP1A1 (gene 1543) (P04798 whole entry, looked up): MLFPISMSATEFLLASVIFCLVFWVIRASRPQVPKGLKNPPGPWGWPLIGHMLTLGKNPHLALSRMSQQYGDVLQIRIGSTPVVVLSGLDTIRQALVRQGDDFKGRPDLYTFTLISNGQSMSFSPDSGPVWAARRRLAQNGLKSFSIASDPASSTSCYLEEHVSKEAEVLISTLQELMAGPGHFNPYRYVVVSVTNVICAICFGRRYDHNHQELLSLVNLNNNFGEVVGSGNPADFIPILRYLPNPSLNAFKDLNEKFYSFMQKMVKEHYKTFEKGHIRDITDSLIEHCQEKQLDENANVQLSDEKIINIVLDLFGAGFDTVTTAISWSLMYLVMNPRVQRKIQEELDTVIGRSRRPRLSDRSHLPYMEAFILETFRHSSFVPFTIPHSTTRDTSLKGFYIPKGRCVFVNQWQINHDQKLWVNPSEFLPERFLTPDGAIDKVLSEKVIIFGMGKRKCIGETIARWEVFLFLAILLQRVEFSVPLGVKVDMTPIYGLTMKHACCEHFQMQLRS
Chain of Cytochrome P450 3A4 (Homo sapiens) (P08684 whole entry, looked up): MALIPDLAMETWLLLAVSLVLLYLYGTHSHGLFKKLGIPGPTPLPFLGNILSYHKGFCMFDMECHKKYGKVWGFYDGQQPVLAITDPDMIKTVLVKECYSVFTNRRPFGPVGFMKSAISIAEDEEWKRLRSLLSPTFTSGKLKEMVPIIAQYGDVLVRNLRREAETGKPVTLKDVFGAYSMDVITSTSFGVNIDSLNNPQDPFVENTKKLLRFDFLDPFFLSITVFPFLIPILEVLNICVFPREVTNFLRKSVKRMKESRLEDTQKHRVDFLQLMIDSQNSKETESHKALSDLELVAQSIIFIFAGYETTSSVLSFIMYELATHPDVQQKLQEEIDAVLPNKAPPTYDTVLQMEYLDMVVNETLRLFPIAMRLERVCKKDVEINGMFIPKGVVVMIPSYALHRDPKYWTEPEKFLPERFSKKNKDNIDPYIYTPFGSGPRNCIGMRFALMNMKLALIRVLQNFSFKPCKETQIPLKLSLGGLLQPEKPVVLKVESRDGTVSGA
Chain of human CYP19A1, CYP19A1 (gene 1588) (P11511 whole entry, looked up): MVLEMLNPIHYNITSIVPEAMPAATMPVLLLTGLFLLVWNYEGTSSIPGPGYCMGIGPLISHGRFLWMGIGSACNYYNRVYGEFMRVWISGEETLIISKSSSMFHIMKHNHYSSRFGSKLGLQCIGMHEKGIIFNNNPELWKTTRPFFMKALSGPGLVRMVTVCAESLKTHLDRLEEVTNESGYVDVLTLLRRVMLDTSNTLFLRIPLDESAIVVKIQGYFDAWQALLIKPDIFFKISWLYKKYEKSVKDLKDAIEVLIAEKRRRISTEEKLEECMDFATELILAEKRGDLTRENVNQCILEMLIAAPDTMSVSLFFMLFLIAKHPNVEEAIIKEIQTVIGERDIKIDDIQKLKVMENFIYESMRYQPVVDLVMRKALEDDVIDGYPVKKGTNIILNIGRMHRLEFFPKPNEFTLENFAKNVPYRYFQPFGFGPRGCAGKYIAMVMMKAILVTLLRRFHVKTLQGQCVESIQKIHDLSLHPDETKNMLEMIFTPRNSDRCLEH
Chain of human CYP1A2, CYP1A2 (gene 1544) (P05177 whole entry, looked up): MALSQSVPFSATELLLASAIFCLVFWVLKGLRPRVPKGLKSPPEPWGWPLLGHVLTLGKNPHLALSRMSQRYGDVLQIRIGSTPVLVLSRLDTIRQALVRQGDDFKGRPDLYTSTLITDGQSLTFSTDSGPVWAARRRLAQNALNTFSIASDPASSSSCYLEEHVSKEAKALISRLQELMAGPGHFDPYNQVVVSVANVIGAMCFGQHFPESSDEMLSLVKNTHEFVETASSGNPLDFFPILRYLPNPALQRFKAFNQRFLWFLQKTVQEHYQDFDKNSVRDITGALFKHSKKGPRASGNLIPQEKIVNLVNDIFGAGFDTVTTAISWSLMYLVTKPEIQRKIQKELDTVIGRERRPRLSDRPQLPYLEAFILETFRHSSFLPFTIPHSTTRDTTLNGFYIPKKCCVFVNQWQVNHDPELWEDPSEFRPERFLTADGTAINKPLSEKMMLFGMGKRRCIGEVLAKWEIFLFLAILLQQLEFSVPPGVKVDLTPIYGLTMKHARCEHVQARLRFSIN
Chain of human CYP4F12, CYP4F12 (gene 66002) (Q9HCS2 whole entry, looked up): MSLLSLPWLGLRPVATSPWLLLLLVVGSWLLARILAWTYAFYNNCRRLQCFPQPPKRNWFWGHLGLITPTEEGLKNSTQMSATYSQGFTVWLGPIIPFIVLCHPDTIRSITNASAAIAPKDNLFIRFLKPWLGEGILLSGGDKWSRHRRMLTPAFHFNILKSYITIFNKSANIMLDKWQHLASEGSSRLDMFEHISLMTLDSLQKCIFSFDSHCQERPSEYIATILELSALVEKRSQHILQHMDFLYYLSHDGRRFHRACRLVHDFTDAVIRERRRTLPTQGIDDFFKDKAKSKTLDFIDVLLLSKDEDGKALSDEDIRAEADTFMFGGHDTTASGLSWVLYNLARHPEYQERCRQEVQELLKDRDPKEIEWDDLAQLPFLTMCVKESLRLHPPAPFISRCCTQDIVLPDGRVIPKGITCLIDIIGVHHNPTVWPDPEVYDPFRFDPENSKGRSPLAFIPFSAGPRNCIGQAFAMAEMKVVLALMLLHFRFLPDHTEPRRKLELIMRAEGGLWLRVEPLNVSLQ

Turning to `CC(Cc1ccc(OCC(=O)O)cc1)NCC(O)c1csc(C(F)(F)F)n1` (centres undefined), the outcome in assay [1], in assay [2], in [3], in assay [4], in assay [5] and in [6] was inactive.
`O=[N+]([O-])c1ccccc1`: the outcome in assay [1], in [2], in assay [3], in [4], in assay [5] and in assay [7] was inactive.
With `COCCOCCO`, the outcome in [1], in [2], in assay [3], in [4] and in [5] was inactive.
A word on the AC50: it is the concentration giving half of the maximal activity seen. Consider `ClC1=C(Cl)C2(Cl)C3C(Cl)C(Cl)CC3C1(Cl)C2(Cl)Cl` (centres undefined), for which the half-maximal activity concentration (AC50) is 32.3 µM (active) in assay [1]; 34.4 µM (active) in assay [2]; 34.7 µM (active) in assay [3]; 7.61 µM (active) in [4]; 31.1 µM (active) in assay [5]; 5.2 µM (active) in assay [8]. Besides, the concentration at half-maximal activity (AC50) in [6] was 6.11 µM (active).
For `O=C(O)C(Cl)Cl`, the result in [1], in assay [2], in [3], in assay [4] and in assay [5] was inactive.
Take `CC(Cl)(Cl)C(=O)O`: the outcome in assay [1], in [2], in assay [3], in assay [4] and in assay [5] was inactive.
Regarding `c1ccc2c(c1)Nc1ccccc1S2`, the outcome in assay [1], in assay [2], in assay [3] and in [5] was inactive. The concentration at half-maximal activity (AC50) in [4] is 20 µM (active); in [9] it was 1.45 µM (active); in [10], 6.5 µM (active); in [6] it was 6.45 µM (active).
For `CCCCN(CCCC)SN(C)C(=O)Oc1cccc2c1OC(C)(C)C2`, the concentration at half-maximal activity (AC50) in [1] was 32.6 µM (active); in [2], 32.1 µM (active); in assay [3] it was 33 µM (active); in assay [4], 9.37 µM (active); in assay [5], 24 µM (active); in [10], 16.8 µM (active). Besides, the compound was classed as inactive in assay [11] and in [6].
For the compound `CCOP(=S)(S)OCC`, the result in [1], in assay [2], in assay [3], in assay [4] and in assay [5] was inactive.
Consider `O=S(=O)(c1ccc(O)cc1)c1ccc(O)cc1`, for which, in assay [12], the concentration at half-maximal activity (AC50) is 8.81 µM (active).
For the compound `CCOP(=S)(NC(C)C)Oc1ccccc1C(=O)OC(C)C` (centres undefined), the result in assay [1], in assay [2], in assay [3], in assay [4] and in [5] was inactive.
As for `Cc1ccc(N)cc1N`, the result in [1], in assay [2], in assay [3], in assay [4], in assay [5] and in assay [13] was inactive.
For `C=CC(=O)OCC(CC)(COC(=O)C=C)COC(=O)C=C`, the half-maximal activity concentration (AC50) in assay [1] was 1.36 µM (active); in assay [2] it was 3.36 µM (active); in assay [3] it was 1.7 µM (active); in assay [4] it was 0.587 µM (active); in assay [5], 3.38 µM (active); in [6], 2.4 µM (active).
As for `O=C(O)C1C(C(=O)O)C2(Cl)C(Cl)=C(Cl)C1(Cl)C2(Cl)Cl` (centres undefined), the result in assay [1], in [2], in assay [3], in assay [4], in [5] and in [13] was inactive.
Turning to `CSC(C)(C)C=NO`, the result in assay [1], in assay [2], in assay [3], in [4], in assay [5] and in [11] was inactive. Moreover, the compound was called inactive in assay [8], in [10], in assay [14] and in assay [6].
